From PubChem BioAssay (Tox21)
Inconclusive results are not listed. Entries that show only a call come without a potency. Values without a mark were called inactive. Calls of active or inactive are those of the source. Unless noted, the call rests on the fitted dose curve; in most records, active means well fitted curve in the direction sought with a large enough effect in the repeat runs; inconclusive means weak or mixed curves; inactive means no such curve, though single readings can be large; an effect the other way counts as inactive or inconclusive.

Tests used:
[1] = biological target: Aryl hydrocarbon receptor (Homo sapiens) (UniProt P35869); assay: qHTS assay to identify small molecule that activate the aryl hydrocarbon receptor (AhR) signaling pathway (AID 743085); further: nearly all actives have a fitted effect of over 15% in size; further: potency means the concentration at half of the fitted maximal effect;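 on activation: HG2L7.5c1 human HepG2 liver cells with stably integrated DRE-driven firefly reporter; series mostly up to about 70 µM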
Procedure, shortened: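 A multiplexed format paired cell viability (CellTiter-Fluor fluorescence) with AhR-dependent luciferase output (ONE-Glo luminescence) in the same wells of HepG2 DRE-luc cells after 24 h compound exposure at 37C.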

[2] = biological target: Peroxisome proliferator-activated receptor gamma (Homo sapiens) (UniProt P37231); assay: qHTS assay to identify small molecule agonists of the peroxisome proliferator-activated receptor gamma (PPARg) signaling pathway (AID 743094; active means well fitted activation curve with a large enough effect in the signal ratio in the repeat runs, not every such curve was filed as active; the % refers to the signal ratio; further: potency means the concentration at half of the fitted maximal effect)
Procedure, shortened: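 Following 5 h plating at 37C, PPARg-bla HEK293H cells receive compound or DMSO for 17 h; fluorescence intensity is recorded after LiveBLAzer B/G loading for 1 h at room temperature.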

[3] = biological target: Peroxisome proliferator-activated receptor gamma (Homo sapiens) (UniProt P37231); assay: qHTS assay to identify small molecule antagonists of the peroxisome proliferator-activated receptor gamma (PPARg) signaling pathway (AID 743191; calls by dose curve; further: series mostly up to about 63 µM; nearly all actives have a fitted effect of over 30% in size)
Procedure, shortened: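 GeneBLAzer PPARg UAS-bla HEK293H cells, 5 h post-plating, exposed to compounds 17 h at 37C. LiveBLAzer B/G FRET substrate added for 1 h at room temperature; beta-lactamase reporter read by fluorescence intensity.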

[4] = qHTS assay to identify small molecule antagonists of the peroxisome proliferator-activated receptor gamma (PPARg) signaling pathway - cell viability counter screen (AID 743194); further: nearly all actives have a fitted effect of over 55% in size; further: potency means the concentration at half of the fitted maximal effect
Procedure, shortened: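 Cytotoxicity counter screen in PPARg-bla HEK293H cells, same wells as reporter assay. Compounds plus 50 nM rosiglitazone (final) for 17 h at 37 C, then viability read by CellTiter-Glo luminescence.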

[5] = qHTS assay for small molecule agonists of the antioxidant response element (ARE) signaling pathway (AID 743202; active means well fitted activation curve with a large enough effect in the signal ratio in the repeat runs, not every such curve was filed as active; the % refers to the signal ratio; further: potency means the concentration at half of the fitted maximal effect)
Procedure, shortened: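 Agonist mode reporter screen: HepG2 cells with ARE-controlled beta-lactamase are incubated with test compounds for 16 h at 37 C, and beta-lactamase activity is measured as fluorescence of cleaved B/G FRET substrate.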

[6] = qHTS assay for small molecule activators of the heat shock response signaling pathway - cell viability counter screen (AID 743209); further: nearly all actives have a fitted effect of over 50% in size; further: potency means the concentration at half of the fitted maximal effect
Procedure, shortened: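 Counter screen for cytotoxicity in HeLa HSE-bla reporter cells. Treatment was 5 h at 37 C; viability was detected by luminescent ATP assay (CellTiter-Glo) in the same wells as the beta-lactamase read.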

[7] = qHTS assay for small molecule activators of the heat shock response signaling pathway (AID 743210; active means well fitted activation curve with a large enough effect in the signal ratio in the repeat runs, with a control signal flat, not every such curve was filed as active; the % refers to the signal ratio;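 further: HeLa cells with beta-lactamase reporter driven by heat shock elements; series mostly up to about 63 µM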)
Procedure, shortened: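 Quantitative high-throughput format using an engineered HeLa line in which heat shock response elements drive beta-lactamase; after 5 h with compound, cells received a B/G FRET substrate and fluorescence was read.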

[8] = qHTS assay to identify small molecule agonists of the peroxisome proliferator-activated receptor delta (PPARd) signaling pathway - cell viability counter screen (AID 743211); further: nearly all actives have a fitted effect of over 55% in size; further: potency means the concentration at half of the fitted maximal effect
Procedure, shortened: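 Tox21 library compounds, delivered in DMSO, were incubated 17 h with PPARd-bla HEK293H cells; cytotoxicity was taken from CellTiter-Glo luminescence read 30 min after reagent addition.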

[9] = biological target: Peroxisome proliferator-activated receptor delta (Homo sapiens) (UniProt Q03181); assay: qHTS assay to identify small molecule agonists of the peroxisome proliferator-activated receptor delta (PPARd) signaling pathway (AID 743212; calls by dose curve; further: potency means the concentration at half of the fitted maximal effect)
Procedure, shortened: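 Quantitative high-throughput agonist screen in a HEK293H beta-lactamase reporter line under UAS control. Compounds in DMSO, at 37 C. Fluorescence read after 2 h with FRET substrate at room temperature.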

[10] = biological target: Bile acid receptor (Homo sapiens) (UniProt Q96RI1); assay: qHTS assay to identify small molecule antagonists of the farnesoid-X-receptor (FXR) signaling pathway (AID 743217; active means well fitted inhibition curve with a large enough effect in the signal ratio in the repeat runs, not every such curve was filed as active; the % refers to the signal ratio; further: potency means the concentration at half of the fitted maximal effect)
Procedure, shortened: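 In this cell-based antagonist screen, inhibition of CDCA-driven (50 uM final) UAS-beta-lactamase expression in HEK 293T cells was measured by FRET fluorescence following 16 h compound exposure at 37 °C.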

[11] = qHTS assay to identify small molecule agonists of the farnesoid-X-receptor (FXR) signaling pathway - cell viability counter screen (AID 743218); further: nearly all actives have a fitted effect of over 45% in size; further: potency means the concentration at half of the fitted maximal effect
Procedure, shortened: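 After 16 h at 37 C with test compounds, FXR-bla HEK 293T cells were given LiveBLAzer B/G substrate for 2 h at RT and then CellTiter-Glo; luminescence was taken after 30 min.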

[12] = biological target: Bile acid receptor (Homo sapiens) (UniProt Q96RI1); assay: qHTS assay to identify small molecule agonists of the farnesoid-X-receptor (FXR) signaling pathway (AID 743220; active means well fitted activation curve with a large enough effect in the signal ratio in the repeat runs, not every such curve was filed as active; the % refers to the signal ratio; further: potency means the concentration at half of the fitted maximal effect)
Procedure, shortened: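 Beta-lactamase reporter under UAS control in GeneBLAzer FXR HEK 293T cells (5000/well) measured with LiveBLAzer FRET substrate after 2 h at room temperature. Compound exposure lasted 16 h at 37C.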

[13] = qHTS assay to identify small molecule antagonists of the farnesoid-X-receptor (FXR) signaling pathway - cell viability counter screen (AID 743221; active means well fitted cell-killing curve with a large enough effect in the repeat runs, not every such curve was filed as active; further: nearly all actives have a fitted effect of over 50% in size; further: potency means the concentration at half of the fitted maximal effect)
Procedure, shortened: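 Cytotoxicity is taken from ATP luminescence (CellTiter-Glo, 30 min, room temperature) in FXR-bla HEK 293T cells previously incubated 16 h at 37 C with compound and chenodeoxycholic acid at 50 uM final.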

[14] = qHTS assay to identify small molecule agonists of the vitamin D receptor (VDR) signaling pathway - cell viability counter screen (AID 743224); further: nearly all actives have a fitted effect of over 50% in size; further: potency means the concentration at half of the fitted maximal effect
Procedure, shortened: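 Here cell health was gauged by luminescent ATP detection (CellTiter-Glo, 30 min RT) in VDR-bla cells that had been incubated with test compounds for 16 h at 37C and 5% CO2.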

[15] = qHTS assay for small molecule agonists of the antioxidant response element (ARE) signaling pathway - cell viability counter screen (AID 743203; calls by dose curve; further: nearly all actives have a fitted effect of over 55% in size; further: potency means the concentration at half of the fitted maximal effect)
Procedure, shortened: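 Compounds in DMSO were pinned onto ARE-bla HepG2 cells plated 5 hrs earlier at 2,000 cells/well. Sixteen hours later at 37C/5% CO2, CellTiter-Glo was added and luminescence measured after 30 min at room temperature.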

[16] = qHTS assay to identify small molecule antagonists of the peroxisome proliferator-activated receptor delta (PPARd) signaling pathway - cell viability counter screen (AID 743213); further: nearly all actives have a fitted effect of over 50% in size; further: potency means the concentration at half of the fitted maximal effect
Procedure, shortened: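 PPARd-bla HEK293H cells were treated with compounds plus agonist L165041 (300 nM final) for 17 h at 37 C. Viability was then read in the same wells by CellTiter-Glo luminescence after 30 min at room temperature.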

[17] = biological target: Vitamin D3 receptor (Homo sapiens) (UniProt P11473); assay: qHTS assay to identify small molecule agonists of the vitamin D receptor (VDR) signaling pathway (AID 743222; calls by dose curve; further: potency means the concentration at half of the fitted maximal effect)
Procedure, shortened: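 VDR-bla cells were seeded, left 4 h, treated with compounds in DMSO for 16 h, incubated 2 h at RT with B/G FRET substrate, and read for fluorescence.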

[18] = qHTS assay to identify small molecule that activate the aryl hydrocarbon receptor (AhR) signaling pathway - cell viability counter screen (AID 743086);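 further: HepG2 liver cells carrying the AhR DRE luciferase reporter; series mostly up to about 70 µM; nearly all actives have a fitted effect of over 45% in size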
Procedure, shortened: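 HepG2-AhR-luc (HG2L7.5c1) cells, 4000/well, treated 24 h at 37 C with compound; viability measured as CellTiter-Fluor fluorescence after 30 min in the same wells as the luciferase read.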

[19] = biological target: Vitamin D3 receptor (Homo sapiens) (UniProt P11473); assay: qHTS assay to identify small molecule antagonists of the vitamin D receptor (VDR) signaling pathway (AID 743223; active means well fitted inhibition curve with a large enough effect in the signal ratio in the repeat runs, not every such curve was filed as active; the % refers to the signal ratio)
Procedure, shortened: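 Quantitative HTS in VDR-bla reporter cells stimulated with 1alpha,25-dihydroxyvitamin D3, 3 nM final. Compound exposure 16 h, 37C, 5% CO2. Read-out: beta-lactamase FRET substrate fluorescence, 2 h RT.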

[20] = biological target: Peroxisome proliferator-activated receptor delta (Homo sapiens) (UniProt Q03181); assay: qHTS assay to identify small molecule antagonists of the peroxisome proliferator-activated receptor delta (PPARd) signaling pathway (AID 743215; active means well fitted inhibition curve with a large enough effect in the signal ratio in the repeat runs, not every such curve was filed as active; the % refers to the signal ratio;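 further: cells stimulated with agonist L165041 at 300 nM final during compound exposure; series mostly up to about 62 µM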)
Procedure, shortened: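 With L165041 present at 300 nM final, compounds were incubated 17 h at 37 C on PPARd UAS-bla HEK293H cells. A FRET-based beta-lactamase substrate was then applied for 2 h at room temperature and fluorescence intensity recorded.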

Sequence of Vitamin D3 receptor (Homo sapiens) (P11473 whole entry, looked up): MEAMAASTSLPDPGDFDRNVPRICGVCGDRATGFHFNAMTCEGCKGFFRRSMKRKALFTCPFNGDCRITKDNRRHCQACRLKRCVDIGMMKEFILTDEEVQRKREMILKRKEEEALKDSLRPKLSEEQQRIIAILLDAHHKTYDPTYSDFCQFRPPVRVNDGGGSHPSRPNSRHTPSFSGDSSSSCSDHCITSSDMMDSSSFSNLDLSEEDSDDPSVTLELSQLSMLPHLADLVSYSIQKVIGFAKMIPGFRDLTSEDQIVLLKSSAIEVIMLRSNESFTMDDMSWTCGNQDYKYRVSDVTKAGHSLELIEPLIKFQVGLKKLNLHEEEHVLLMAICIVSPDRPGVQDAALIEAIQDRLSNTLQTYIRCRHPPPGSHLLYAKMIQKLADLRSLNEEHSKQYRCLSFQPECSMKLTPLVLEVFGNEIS
Sequence of Peroxisome proliferator-activated receptor gamma (Homo sapiens) (P37231 whole entry, looked up): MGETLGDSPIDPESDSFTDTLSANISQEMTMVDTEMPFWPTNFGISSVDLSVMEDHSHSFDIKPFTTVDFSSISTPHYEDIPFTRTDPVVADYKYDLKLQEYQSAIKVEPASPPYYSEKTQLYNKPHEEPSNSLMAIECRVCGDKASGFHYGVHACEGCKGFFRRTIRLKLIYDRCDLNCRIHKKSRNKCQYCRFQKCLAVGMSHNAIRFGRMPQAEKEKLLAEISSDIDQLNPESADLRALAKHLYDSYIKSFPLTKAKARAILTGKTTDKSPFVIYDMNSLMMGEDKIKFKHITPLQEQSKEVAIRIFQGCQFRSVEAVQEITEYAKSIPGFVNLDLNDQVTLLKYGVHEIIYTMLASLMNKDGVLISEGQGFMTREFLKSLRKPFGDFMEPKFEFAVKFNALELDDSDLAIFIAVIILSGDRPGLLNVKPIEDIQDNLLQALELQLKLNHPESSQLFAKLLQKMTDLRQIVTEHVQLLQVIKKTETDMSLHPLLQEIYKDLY
Sequence of Peroxisome proliferator-activated receptor delta (Homo sapiens) (Q03181 whole entry, looked up): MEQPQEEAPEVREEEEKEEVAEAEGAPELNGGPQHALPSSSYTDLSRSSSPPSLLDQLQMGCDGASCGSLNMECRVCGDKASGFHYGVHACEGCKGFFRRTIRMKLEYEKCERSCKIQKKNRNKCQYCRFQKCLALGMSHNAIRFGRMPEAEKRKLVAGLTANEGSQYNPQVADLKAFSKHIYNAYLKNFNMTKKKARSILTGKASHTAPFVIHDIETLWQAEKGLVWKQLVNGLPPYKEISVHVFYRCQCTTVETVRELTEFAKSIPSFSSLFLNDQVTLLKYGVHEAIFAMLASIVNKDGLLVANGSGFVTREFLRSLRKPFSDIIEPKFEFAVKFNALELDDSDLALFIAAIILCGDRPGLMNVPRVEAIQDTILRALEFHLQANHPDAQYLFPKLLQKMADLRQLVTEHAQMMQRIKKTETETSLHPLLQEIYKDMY
Sequence of Aryl hydrocarbon receptor (Homo sapiens) (P35869 whole entry, looked up): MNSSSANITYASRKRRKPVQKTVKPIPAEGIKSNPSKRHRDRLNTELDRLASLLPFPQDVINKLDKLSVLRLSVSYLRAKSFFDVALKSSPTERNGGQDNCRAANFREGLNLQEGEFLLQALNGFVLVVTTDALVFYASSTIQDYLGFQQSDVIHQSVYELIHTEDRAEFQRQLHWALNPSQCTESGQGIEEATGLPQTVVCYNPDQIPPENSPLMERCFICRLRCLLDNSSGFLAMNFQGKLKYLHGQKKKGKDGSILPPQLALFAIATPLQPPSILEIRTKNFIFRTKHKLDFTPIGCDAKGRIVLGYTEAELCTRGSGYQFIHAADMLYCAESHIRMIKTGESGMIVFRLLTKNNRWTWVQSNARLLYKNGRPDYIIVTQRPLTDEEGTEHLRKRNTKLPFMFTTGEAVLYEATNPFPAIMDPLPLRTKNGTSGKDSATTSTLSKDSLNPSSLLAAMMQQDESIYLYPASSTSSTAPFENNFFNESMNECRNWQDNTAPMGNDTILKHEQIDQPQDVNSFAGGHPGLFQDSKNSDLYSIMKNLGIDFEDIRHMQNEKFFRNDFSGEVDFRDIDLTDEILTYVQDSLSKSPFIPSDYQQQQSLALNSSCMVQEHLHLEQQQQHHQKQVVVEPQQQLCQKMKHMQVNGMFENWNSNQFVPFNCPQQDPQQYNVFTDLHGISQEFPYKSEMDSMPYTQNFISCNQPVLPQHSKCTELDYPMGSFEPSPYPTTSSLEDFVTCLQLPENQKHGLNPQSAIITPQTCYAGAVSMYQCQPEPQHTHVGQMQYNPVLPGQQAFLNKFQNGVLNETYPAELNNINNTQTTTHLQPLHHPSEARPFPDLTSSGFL
Sequence of Bile acid receptor (Homo sapiens) (Q96RI1 whole entry, looked up): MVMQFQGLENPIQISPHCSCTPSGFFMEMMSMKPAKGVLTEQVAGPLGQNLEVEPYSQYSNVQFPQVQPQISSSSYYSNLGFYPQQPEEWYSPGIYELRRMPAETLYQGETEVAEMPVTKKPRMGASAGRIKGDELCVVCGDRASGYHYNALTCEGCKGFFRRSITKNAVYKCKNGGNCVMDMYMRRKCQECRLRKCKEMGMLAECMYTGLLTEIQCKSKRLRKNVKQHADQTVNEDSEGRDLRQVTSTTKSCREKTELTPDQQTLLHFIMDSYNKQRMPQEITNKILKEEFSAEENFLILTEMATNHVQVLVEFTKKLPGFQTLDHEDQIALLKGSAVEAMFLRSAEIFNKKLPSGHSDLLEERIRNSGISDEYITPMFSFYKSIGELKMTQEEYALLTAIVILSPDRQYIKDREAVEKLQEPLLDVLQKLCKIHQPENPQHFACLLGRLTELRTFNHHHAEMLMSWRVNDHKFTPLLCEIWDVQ

Compound: C=C(C)c1cccc(C(=C)C)c1
- Potency [1]: inactive
- Potency [2]: inactive
- Potency [3]: inactive
- Potency [4]: inactive
- Potency [5]: inactive
- Potency [6]: inactive
- Potency [7]: inactive
- Potency [8]: inactive
- Potency [9]: inactive
- Potency [10]: inactive
- Potency [11]: inactive
- Potency [12]: inactive
- Potency [13]: inactive
- Potency [14]: inactive

Compound: OCCN1CCN(CCCN2c3ccccc3Sc3ccc(C(F)(F)F)cc32)CC1
- Potency [1]: inactive
- Potency [15]: 29.8 µM (active)
- Potency [6]: inactive
- Potency [8]: 26.6 µM (active)
- Potency [9]: inactive
- Potency [16]: 11.9 µM (active)
- Potency [10]: inactive
- Potency [11]: 29.8 µM (active)
- Potency [12]: inactive
- Potency [17]: inactive

Compound: CC[N+](CC)(CC)CCOc1ccc(/C=C/c2ccccc2)cc1
- Potency [1]: inactive
- Potency [2]: inactive
- Potency [3]: inactive
- Potency [4]: inactive
- Potency [15]: inactive
- Potency [6]: inactive
- Potency [7]: inactive
- Potency [8]: inactive
- Potency [16]: inactive
- Potency [11]: inactive
- Potency [13]: inactive
- Potency [14]: inactive

Compound: CC(C)(C)c1csc(-c2cc3cc(OCc4ccccc4CC(=O)O)ccc3o2)n1
- Potency [1]: inactive
- Potency [2]: 0.776 µM (active)
- Potency [5]: 4.86 µM (active)
- Potency [8]: 24.5 µM (active)
- Potency [12]: inactive
- Potency [13]: inactive

Compound: O=C1CCc2ccc(OCCCCN3CCN(c4cccc(Cl)c4Cl)CC3)cc2N1
- Potency [1]: inactive
- Potency [4]: 15 µM (active)
- Potency [15]: 16.8 µM (active)
- Potency [6]: 26.6 µM (active)
- Potency [8]: 11.9 µM (active)
- Potency [16]: 13.3 µM (active)
- Potency [11]: 13.3 µM (active)
- Potency [12]: inactive
- Potency [13]: 16.8 µM (active)
- Potency [14]: 11.9 µM (active)

Compound: CCO[Si](OCC)(OCC)OCC
- Potency [18]: inactive
- Potency [2]: inactive
- Potency [3]: inactive
- Potency [4]: inactive
- Potency [5]: inactive
- Potency [15]: inactive
- Potency [6]: inactive
- Potency [7]: inactive
- Potency [8]: inactive
- Potency [16]: inactive
- Potency [11]: inactive
- Potency [13]: inactive
- Potency [19]: inactive
- Potency [14]: inactive

Compound: O=c1c(O)c(-c2ccc(O)cc2O)oc2cc(O)cc(O)c12
- Potency [1]: inactive
- Potency [2]: inactive
- Potency [4]: inactive
- Potency [6]: inactive
- Potency [8]: inactive
- Potency [9]: inactive
- Potency [11]: inactive
- Potency [12]: inactive
- Potency [13]: inactive

Compound: O=S(=O)(O)c1ccc(N=Nc2c(O)ccc3ccccc23)cc1
- Potency [1]: 27.3 µM (active)
- Potency [2]: inactive
- Potency [3]: inactive
- Potency [4]: inactive
- Potency [7]: inactive
- Potency [8]: inactive
- Potency [9]: inactive
- Potency [11]: 38.9 µM (active)
- Potency [13]: 38.9 µM (active)
- Potency [17]: inactive
- Potency [19]: inactive
- Potency [14]: inactive

Compound: CC(CCc1ccccc1)NCC(O)c1ccc(O)c(C(N)=O)c1 (configuration not stated)
- Potency [1]: inactive
- Potency [2]: inactive
- Potency [3]: inactive
- Potency [4]: inactive
- Potency [15]: inactive
- Potency [6]: inactive
- Potency [8]: inactive
- Potency [9]: inactive
- Potency [20]: inactive
- Potency [11]: inactive
- Potency [12]: inactive
- Potency [13]: inactive

Compound: ClCCl
- Potency [18]: inactive
- Potency [2]: inactive
- Potency [3]: inactive
- Potency [4]: inactive
- Potency [5]: inactive
- Potency [15]: inactive
- Potency [6]: inactive
- Potency [7]: inactive
- Potency [8]: inactive
- Potency [9]: inactive
- Potency [16]: inactive
- Potency [13]: inactive
- Potency [14]: inactive

Compound: O=S(=O)(O)c1ccc(Nc2nc(Nc3ccc(/C=C/c4ccc(Nc5nc(Nc6ccc(S(=O)(=O)O)cc6)nc(N(CCO)CCO)n5)cc4S(=O)(=O)O)c(S(=O)(=O)O)c3)nc(N(CCO)CCO)n2)cc1
- Potency [1]: inactive
- Potency [4]: inactive
- Potency [15]: inactive
- Potency [6]: inactive
- Potency [8]: inactive
- Potency [9]: 33.1 µM (active)
- Potency [16]: inactive
- Potency [12]: 33.1 µM (active)
- Potency [13]: inactive
- Potency [17]: 13.2 µM (active)
- Potency [14]: inactive

Compound: COC(=O)Nc1nc2ccc(C(=O)c3ccccc3)cc2[nH]1
- Potency [1]: 4.52 µM (active)
- Potency [2]: inactive
- Potency [4]: inactive
- Potency [6]: inactive
- Potency [7]: inactive
- Potency [8]: inactive
- Potency [9]: inactive
- Potency [16]: inactive
- Potency [20]: inactive
- Potency [10]: 1.06 µM (active)
- Potency [11]: inactive
- Potency [12]: inactive
- Potency [13]: inactive
- Potency [14]: inactive

Compound: Cc1ccc(O)c(O)c1
- Potency [1]: 29.8 µM (active)
- Potency [6]: inactive
- Potency [11]: inactive
- Potency [12]: inactive
- Potency [13]: inactive
- Potency [19]: inactive

Compound: CCC(C)n1ncn(-c2ccc(N3CCN(c4ccc(OC[C@H]5CO[C@](Cn6cncn6)(c6ccc(Cl)cc6Cl)O5)cc4)CC3)cc2)c1=O (some centres not stated)
- Potency [1]: inactive
- Potency [2]: inactive
- Potency [3]: inactive
- Potency [4]: inactive
- Potency [15]: inactive
- Potency [6]: inactive
- Potency [9]: inactive
- Potency [20]: inactive
- Potency [13]: inactive
- Potency [17]: inactive
- Potency [19]: inactive
- Potency [14]: inactive

Compound: CC(=O)c1ccc(C(C)=O)cc1
- Potency [1]: inactive
- Potency [2]: inactive
- Potency [5]: inactive
- Potency [15]: inactive
- Potency [6]: inactive
- Potency [8]: inactive
- Potency [9]: inactive
- Potency [16]: inactive
- Potency [20]: inactive
- Potency [10]: inactive
- Potency [11]: inactive
- Potency [12]: inactive
- Potency [17]: inactive

Compound: C=Cc1cccc(C)c1
- Potency [1]: inactive
- Potency [2]: inactive
- Potency [4]: inactive
- Potency [15]: inactive
- Potency [6]: inactive
- Potency [7]: inactive
- Potency [8]: inactive
- Potency [9]: inactive
- Potency [16]: inactive
- Potency [20]: inactive
- Potency [11]: inactive
- Potency [13]: inactive
- Potency [17]: inactive
- Potency [19]: inactive
